This is an account of results in PubChem BioAssay (NCATS).

The structures appear in SMILES notation. Records with an inconclusive call do not appear. Values without a mark were called inactive. The source made the active and inactive calls. The call rests on the fitted dose curve; in most records, active means well fitted cell-killing curve with a large enough effect; inconclusive means small, poorly fitted or top-dose-only effect, or effect the other way; inactive means no such curve, though single readings can be large or run the other way.
Potency means the concentration at half of the fitted maximal effect.

This test in a line: Quantitative High-Throughput drug screen in 47 multiple myeloma cell lines against the NCATS MIPE library collection: L363_DSMZ cell viability assay (AID 1918984). Further: nearly all actives have a fitted effect of over 40% in size. Conditions: L363 myeloma viability, CellTiter-Glo ATP luminescence, 48 h; viability (% of control): at 45.8 µM (top of the series). The source says:
PI: Beverly A. Mock Ph.D.
Laboratory of Cancer Biology and Genetics,
Center for Cancer Research, National Cancer Institute,
National Institute of Health, Bethesda, Maryland
Drug resistance and disease progression are common in multiple myeloma (MM) patients, underscoring the need for new therapeutic combinations. […] We hypothesized that effective combinations would reduce MYC expression and enhance p16 activity. […] These preclinical data identify potentially useful drug combinations for evaluation in drug-resistant MM and reveal potential mechanisms of combined drug sensitivity.
Described herein is the primary MIPE qHTS used to cherrypick compounds. Validated compounds were then further tested for potential synergistic activiy.
[1] Peat TJ, Gaikwad SM, Dubois W, Gyabaah-Kessie N, Zhang S, Gorjifard S, Phyo Z, Andres M, Hughitt VK, Simpson RM, Miller MA, Girvin AT, Taylor A, Williams D, D'Antonio N, Zhang Y, Rajagopalan A, Flietner E, Wilson K, Zhang X, Shinn P, Klumpp-Thomas C, McKnight C, Itkin Z, Chen L, Kazandijian D, Zhang J, Michalowski AM, Simmons JK, Keats J, Thomas CJ, Mock BA. Drug combinations identified by high-throughput screening promote cell cycle transition and upregulate Smad pathways in myeloma. Cancer Lett. 2023 Aug 1;568:216284. doi: 10.1016/j.canlet.2023.216284. Epub 2023 Jun 24. PMID: 37356470; PMCID: PMC10408729.
SEQUENCE No. (e.g., 1, 2, 3, etc.); […] (e.g., Cells, Incubation, Reagent, etc.); VALUE and DESCRIPTION.
1; Cells; 5 uL; white, solid bottom 1536-well Greiner assay plate.
2; Compounds; 23 nL; Kalypsis pin tool (Wako USA) equipped with a 1536-well pin head to transfer to the assay plates.
3; Incubation; 48 hours; 37C incubation.
4; Reagent;5uL; CellTiter Glo (Promega).
5; Detector; 425V; Luminescence; Viewlux PerkinElmer.
NOTES (numbers refer to Sequence numbers above)
1. The cell-based screening methods employed in this study were like those previously published. Briefly, the corresponding myeloma cell lines were screened in 1,536-well plates with 500 cells, 5-uL per well for inhibition of cell viability (assessed by measuring ATP levels with CellTiterGlo).
2. NCATS MIPE 4.0 library of approved and investigational drugs were added using the Kalypsis pin tool. Wells treated with DMSO only for 100% viability and media only for 0% viability were used as controls.
3. The assay plates were covered and incubated for 48 hours in a 37C, 5% CO2 incubator with controlled humidity.
4. After 48 hours, CellTilter-GloTM luminescent substrate mix (Promega) reagent was added to the assay plate and plates we incubated for 5 min at room temperature.
5. Signal was measured as median relative luminescence units on a ViewLux (PerkinElmer) multiplate reader.
[1] Heske CM, Davis MI, Baumgart JT, Wilson K, Gormally MV, Chen L, Zhang X, Ceribelli M, Duveau DY, Guha R, Ferrer M, Arnaldez FI, Ji J, Tran HL, Zhang Y, Mendoza A, Helman LJ, Thomas CJ. Matrix Screen Identifies Synergistic Combination of PARP Inhibitors and Nicotinamide Phosphoribosyltransferase (NAMPT) Inhibitors in Ewing Sarcoma. Clin Cancer Res. 2017 Dec 1;23(23):7301-7311. doi: 10.1158/1078-0432.CCR-17-1121. Epub 2017 Sep 12. PMID: 28899971; PMCID: PMC6636827.
A general note: ATP-based viability assays read luminescence as a measure of living cells.
As to `OC[C@H]1O[C@@H](OCCc2ccc(O)cc2)[C@H](O)[C@@H](O)[C@H]1O`, the “viability (% of control)” value was 111%.
In the case of `CC[C@H](CC#N)OC(=O)N[C@@H](C)c1cccc(NC(=O)Nc2ccc(-c3cnco3)c(OC)c2)c1`, the Potency was 18.7 µM (active).
In the case of `COc1ccc2cc1Oc1ccc(cc1)C[C@H]1c3cc(c(OC)cc3CCN1C)Oc1c(OC)c(OC)cc3c1[C@H](C2)N(C)CC3`, the Potency is 5.9 µM (active).
In the case of `CCCCOCCOc1nc(-c2ccc(C(=O)O)c(F)c2)sc1C`, the “viability (% of control)” value was 105%.
Take `CCN(CCO)CCCOc1ccc2c(Nc3cc(CC(=O)Nc4cccc(F)c4)[nH]n3)ncnc2c1`: the “viability (% of control)” value is 86.6%.
The same measure, in the same setting: to `Cc1c(-c2cccc3c(CCCOc4cccc5ccccc45)c(C(=O)O)n(Cc4cccnc4)c23)c(COc2ccc(N3CCN([S+](=O)([O-])N(C)C)CC3)cc2)nn1C` belongs 80.1%; to `Cc1cc2c(cc1C1(c3ccc(C(=O)O)cn3)CC1)C(C)(C)CCC2(C)C`, 99.6%.
In the case of `CC1=C(CC(=O)O)c2cc(F)ccc2C1=Cc1ccc(S(C)=O)cc1` (stereo not given), the Potency was 13.2 µM (active).
In the case of `COc1cc([C@H]2Oc3cc([C@H]4Oc5cc(O)cc(O)c5C(=O)[C@H]4O)ccc3O[C@H]2CO)ccc1O`, the “viability (% of control)” value was 109%.
Regarding `COc1c(C)cnc(Cn2cnc3c(Cl)nc(N)nc32)c1C`, the Potency is 0.0372 µM (active).
As for `CCC(=O)N1CCN(c2ccc(-n3c(=O)ccc4cnc5ccc(-c6cnc7ccccc7c6)cc5c43)cc2C(F)(F)F)CC1`, the “viability (% of control)” value is 15.4%.
As to `COc1nc(C)cnc1NS(=O)(=O)c1cccnc1-c1ccc(-c2nnco2)cc1`, the “viability (% of control)” value is 129%.
Take `Cc1ccc(S(=O)(=O)Nc2nc3ccccc3nc2Nc2ccc3nsnc3c2)cc1`: the Potency is 0.204 µM (active).
On to `CC1=C(C(=O)Nc2cc3cn[nH]c3cc2F)C(c2ccc(C(F)(F)F)cc2)CC(=O)N1` (stereo not given), for which the “viability (% of control)” value was 92.5%.
Same read-out and setting: to `CCCCc1ccc(NS(=O)(=O)c2ccc(C)c(C(=O)N3CCN(c4cccc(C)c4C)CC3)c2)cc1` belongs 133%.
Turning to `Cc1cccc(Nc2nc(N[C@@H]3CCCC[C@H]3N)ncc2C(N)=O)c1`, the Potency is 16.6 µM (active).
As for `C=C1c2cccc(O)c2C(O)=C2C(=O)[C@@]3(O)C(O)=C(C(N)=O)C(=O)[C@@H](N(C)C)[C@@H]3[C@@H](O)[C@H]12`, the “viability (% of control)” value is 94.5%.
On the same count and under the same terms, to `CO[C@H]1C=CO[C@@]2(C)Oc3c(C)c(O)c4c(O)c(c(C=NN5CCN(C)CC5)c(O)c4c3C2=O)NC(=O)C(C)=CC=C[C@H](C)[C@H](O)[C@@H](C)[C@@H](O)[C@@H](C)[C@H](OC(C)=O)[C@H]1C` belongs 98.7% [at 15.3 µM].
Consider `CC=C(C(=CC)c1ccc(O)cc1)c1ccc(O)cc1`, for which the Potency is 13.2 µM (active).
In the case of `Cc1cc(CS(=O)(=O)c2ccccc2)cc(OCc2ccc(CN3CCC[C@H]3CO)cc2)c1`, the Potency is 8.33 µM (active).
Turning to `NS(=O)(=O)c1ccc(Nc2nc(OCC3CCCCC3)c3[nH]cnc3n2)cc1`, the Potency is 20.9 µM (active).
Still for that read-out and setting: to `Cc1cccc(-c2[nH]c(C(C)(C)C)nc2-c2ccc3c(c2)OCO3)n1` belongs 2.35 µM (active).
Consider `CN1C(=O)C(Cc2c[nH]c3ccccc23)NC1=S` (stereo not given), for which the “viability (% of control)” value is 88.2%.
For `NC(=O)c1nnn(Cc2cc(Cl)c(C(=O)c3ccc(Cl)cc3)c(Cl)c2)c1N`, the “viability (% of control)” value is 86.2%.
In the case of `CC1(C)OC2CC3C4CC(F)C5=CC(=O)C=CC5(C)C4C(O)CC3(C)[C@]2(C(=O)CO)O1` (stereo not given in full), the Potency was 0.132 µM (active).
On to `Cc1ccc(NC(=O)Nc2cc(C(F)(F)F)ccc2F)cc1Nc1ccc2c(c1)NC(=O)C2=Cc1ccc[nH]1`, for which the Potency was 7.43 µM (active).
As to `CNC(=O)c1cc(Oc2ccc(NC(=O)Nc3ccc(Cl)c(C(F)(F)F)c3)c(F)c2)ccn1`, the Potency was 6.62 µM (active).
Take `O=[N+]([O-])c1ccc(Nc2ccccc2-c2ccccc2)c2nonc12`: the Potency was 16.6 µM (active).
On the same count and under the same terms, to `CN(C)CCOc1ccc(-c2nc(-c3ccc4c(c3)CCC4=NO)c(-c3ccncc3)[nH]2)cc1` belongs 6.62 µM (active).
For the molecule `C=C[C@@H]1CN2CCC1C[C@@H]2C(O)c1ccnc2ccc(OC)cc12` (stereo not given in full), the “viability (% of control)” value was 101%.
As to `CN1CC(=O)NC1=NC(=O)Nc1cccc(Cl)c1`, the Potency was 2.96 µM (active).
On to `CC(C)n1c(C=C[C@H](O)C[C@H](O)CC(=O)O)c(-c2ccc(F)cc2)c2ccccc21`, for which the Potency was 4.18 µM (active).
As to `O=C(O)CCC=CCC[C@@H]1[C@H](N2CCCCC2)[C@@H](O)C[C@@H]1OCc1ccc(-c2ccccc2)cc1`, the “viability (% of control)” value was 106%.
As to `COc1cc2nccc(Oc3ccc(NC(=O)Nc4ccc(F)cc4F)c(F)c3)c2cc1OC`, the “viability (% of control)” value was 81.9%.
The same measure, in the same setting: to `Cc1ccc2c(c1)C(=O)[C@]1(O)CCN(c3ccccc3)C1=N2` belongs 74.5%; to `COc1ccc(CCN(C)CCCOc2ccc(S(=O)(=O)c3[nH]c4ccccc4c3C(C)C)cc2)cc1OC`, 135%.
`CN1CCN(c2cccc(Nc3nc4c(-c5ccc(S(C)(=O)=O)cc5)cccn4n3)c2)CC1`: the Potency is 3.32 µM (active).
For `CCOC(=O)N1c2ccc(C(F)(F)F)cc2[C@@H](N(Cc2cc(C(F)(F)F)cc(C(F)(F)F)c2)C(=O)OC)C[C@H]1CC`, the “viability (% of control)” value was 104%.
Still for that read-out and setting: to `CCCCC(F)(F)[C@@]1(O)CC[C@H]2[C@H](CC(=O)[C@@H]2CCCCCCC(=O)O)O1` belongs 116%.
With `CCCCCCCCCCCCCC(=O)N[C@H](CO)[C@H](O)c1ccc([N+](=O)[O-])cc1`, the Potency was 16.6 µM (active).
